# This excerpt belongs to a sample that is enriched for the strongest signals.
# Key:
# Assay in all cases: glycan array binding signal (z-score within array); higher = stronger binding
# Settings in all cases: glycan notation: IUPAC condensed, linker removed
# [1] = target: Gal(b1-4)GlcNAc(b1-3)Gal(b1-4)GlcNAc(b1-2)[Gal(b1-4)GlcNAc(b1-3)Gal(b1-4)GlcNAc(b1-6)]Man(a1-6)[Gal(b1-4)GlcNAc(b1-3)Gal(b1-4)GlcNAc(b1-2)Man(a1-3)]Man(b1-4)GlcNAc(b1-4)[Fuc(a1-6)]GlcNAc
# How it was run: (§1)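 Arrays were curated from the Consortium for Functional Glycomics database, 3228 in total, and kept only where the protein sequence was available. Binding is expressed as a within-array Z-score. This score was averaged across arrays of the same protein sequence at different concentrations or buffers and across linkers, and negative values can be read as non-binding.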
# [2] = target: Gal(b1-4)GlcNAc(b1-3)Gal(b1-4)GlcNAc(b1-3)Gal(b1-4)GlcNAc(b1-3)Gal(b1-4)GlcNAc(b1-2)Man(a1-3)[Gal(b1-4)GlcNAc(b1-3)Gal(b1-4)GlcNAc(b1-3)Gal(b1-4)GlcNAc(b1-3)Gal(b1-4)GlcNAc(b1-2)Man(a1-6)]Man(b1-4)GlcNAc(b1-4)[Fuc(a1-6)]GlcNAc
# How it was run: as §1
# [3] = target: Gal(b1-4)GlcNAc(b1-3)Gal(b1-4)GlcNAc(b1-3)Gal(b1-4)GlcNAc(b1-3)Gal(b1-4)GlcNAc(b1-3)Gal(b1-4)GlcNAc(b1-2)Man(a1-3)[Gal(b1-4)GlcNAc(b1-3)Gal(b1-4)GlcNAc(b1-3)Gal(b1-4)GlcNAc(b1-3)Gal(b1-4)GlcNAc(b1-3)Gal(b1-4)GlcNAc(b1-2)Man(a1-6)]Man(b1-4)GlcNAc(b1-4)GlcNAc
# How it was run: as §1
# [4] = target: Gal(b1-4)GlcNAc(b1-3)Gal(b1-4)GlcNAc(b1-3)Gal(b1-4)GlcNAc(b1-3)Gal(b1-4)GlcNAc(b1-3)Gal(b1-4)GlcNAc(b1-3)Gal(b1-4)GlcNAc(b1-2)Man(a1-3)[Gal(b1-4)GlcNAc(b1-3)Gal(b1-4)GlcNAc(b1-3)Gal(b1-4)GlcNAc(b1-3)Gal(b1-4)GlcNAc(b1-3)Gal(b1-4)GlcNAc(b1-3)Gal(b1-4)GlcNAc(b1-2)Man(a1-6)]Man(b1-4)GlcNAc(b1-4)GlcNAc
# How it was run: as §1
# Gal3S(b1-4)Glc6S = target: Gal3S(b1-4)Glc6S
# How it was run: as §1
# Gal4S6S(b1-4)GlcNAc = target: Gal4S6S(b1-4)GlcNAc
# How it was run: as §1
# Gal6S(b1-4)Glc6S = target: Gal6S(b1-4)Glc6S
# How it was run: as §1
# Gal6S(b1-4)GlcNAc6S = target: Gal6S(b1-4)GlcNAc6S
# How it was run: as §1
# [5] = target: GalNAc(b1-3)Gal(a1-6)Gal(b1-4)Glc
# How it was run: as §1
# [6] = target: GalNAc(b1-4)GlcNAc(b1-2)Man
# How it was run: as §1
# [7] = target: GalNAc(b1-4)GlcNAc(b1-2)Man(a1-3)[GalNAc(b1-4)GlcNAc(b1-2)Man(a1-6)]Man(b1-4)GlcNAc(b1-4)GlcNAc
# How it was run: as §1
# [8] = target: GlcNAc(a1-4)Gal(b1-4)GlcNAc(b1-3)Gal(b1-4)Glc
# How it was run: as §1
# [9] = target: GlcNAc(b1-3)Gal(b1-4)GlcNAc(b1-3)Gal(b1-4)GlcNAc(b1-3)Gal(b1-4)GlcNAc(b1-3)Gal(b1-4)GlcNAc(b1-2)Man(a1-3)[GlcNAc(b1-3)Gal(b1-4)GlcNAc(b1-3)Gal(b1-4)GlcNAc(b1-3)Gal(b1-4)GlcNAc(b1-3)Gal(b1-4)GlcNAc(b1-2)Man(a1-6)]Man(b1-4)GlcNAc(b1-4)[Fuc(a1-6)]GlcNAc
# How it was run: as §1
# GlcNAc(b1-3)Man = target: GlcNAc(b1-3)Man
# How it was run: as §1
# [10] = target: Man(a1-2)Man(a1-3)[Man(a1-2)Man(a1-6)]Man
# How it was run: as §1
# [11] = target: Man(a1-2)Man(a1-6)[Man(a1-3)]Man(a1-6)[Man(a1-2)Man(a1-2)Man(a1-3)]Man(b1-4)GlcNAc(b1-4)GlcNAc
# How it was run: as §1
# [12] = target: Neu5Ac(a2-3)Gal(b1-3)GlcNAc
# How it was run: as §1
# [13] = target: Neu5Ac(a2-3)Gal(b1-4)GlcNAc(b1-2)Man(a1-3)[Neu5Ac(a2-3)Gal(b1-4)GlcNAc(b1-2)Man(a1-6)]Man(b1-4)GlcNAc(b1-4)[Fuc(a1-6)]GlcNAc
# How it was run: as §1
# [14] = target: Neu5Ac(a2-3)Gal(b1-4)GlcNAc(b1-2)[Neu5Ac(a2-3)Gal(b1-4)GlcNAc(b1-6)]Man(a1-6)[Neu5Ac(a2-3)Gal(b1-4)GlcNAc(b1-2)Man(a1-3)][GlcNAc(b1-4)]Man(b1-4)GlcNAc(b1-4)GlcNAc
# How it was run: as §1
# [15] = target: Neu5Ac(a2-3)Gal(b1-4)GlcNAc(b1-3)Gal(b1-4)GlcNAc
# How it was run: as §1
# [16] = target: Neu5Ac(a2-3)Gal(b1-4)GlcNAc(b1-3)Gal(b1-4)GlcNAc(b1-2)Man(a1-3)[Neu5Ac(a2-3)Gal(b1-4)GlcNAc(b1-3)Gal(b1-4)GlcNAc(b1-2)Man(a1-6)]Man(b1-4)GlcNAc(b1-4)GlcNAc
# How it was run: as §1
# [17] = target: Neu5Ac(a2-3)Gal(b1-4)GlcNAc(b1-3)Gal(b1-4)GlcNAc(b1-3)GalNAc
# How it was run: as §1
# [18] = target: Neu5Ac(a2-3)Gal(b1-4)GlcNAc(b1-3)Gal(b1-4)GlcNAc(b1-3)[Neu5Ac(a2-3)Gal(b1-4)GlcNAc(b1-3)Gal(b1-4)GlcNAc(b1-6)]GalNAc
# How it was run: as §1
# [19] = target: Neu5Ac(a2-3)Gal(b1-4)GlcNAc(b1-6)[Gal(b1-3)]GalNAc
# How it was run: as §1
# [20] = target: Neu5Ac(a2-3)Gal(b1-4)[Fuc(a1-3)]GlcNAc(b1-3)Gal(b1-4)[Fuc(a1-3)]GlcNAc(b1-3)Gal(b1-4)[Fuc(a1-3)]GlcNAc
# How it was run: as §1
# [21] = target: Neu5Ac(a2-3)Gal(b1-4)[Fuc(a1-3)]GlcNAc(b1-3)GalNAc
# How it was run: as §1
# Neu5Ac(a2-3)GalNAc = target: Neu5Ac(a2-3)GalNAc
# How it was run: as §1
# [22] = target: Neu5Ac(a2-3)[GalNAc(b1-4)]Gal(b1-4)Glc
# How it was run: as §1
# [23] = target: Neu5Ac(a2-6)Gal(b1-4)GlcNAc(b1-3)GalNAc
# How it was run: as §1
# [24] = target: Neu5Ac(a2-6)GalNAc(b1-4)GlcNAc
# How it was run: as §1
# [25] = target: Neu5Ac(a2-6)GlcNAc(b1-4)GlcNAc
# How it was run: as §1
# [26] = target: Neu5Ac(a2-8)Neu5Ac(a2-8)Neu5Ac
# How it was run: as §1
# [27] = target: Neu5Ac(a2-8)Neu5Gc(a2-3)Gal(b1-4)GlcNAc
# How it was run: as §1
# [28] = target: Neu5Gc(a2-3)Gal(b1-3)GlcNAc
# How it was run: as §1
binder,measurement,setting,value
PX14379A-bvu-539-28-539 (Bacteroides vulgatus) (protein) EPYSEIIEEDYVPTEADEIALLATTYSQLRFVMDWYGLFDLQEESGDVIVTPTRPNGWDDGGTYKQMHKHTWDNQQGQPQSIWDYCYKGIANANKILKRADEGFFTEESKPKVVAEVKGVRALWYSILCDTHGNIPIQTSFSEEVPVQSTRKQVFDFIINELKEVMPNLPTEVNKSTYGRLTQWGAKCLMARMYLNAGVYTGTPMWNECLEQCNDIINSGLFSLETNYTDIFKTENSGCVETIFAIPYDEVYNEGDNNGPVFGAHMKFLSSNSRKVFNMQTTPWGGSAANPQFINSYDPDDMRLKYTWLQGDQYSPDGVLITTFPNKLPSIYKTDTDDGYRVGKYEIKVGAKSLLSNDFPYFRYTEVLLMKAECLLRLGQNETEAAHIVSQIRERAFRESAHPEKATVDAAWLKGDTHINYGTLDEKGQIDDAGNTEVVELGGLYDEWGWEFAAEARRRTDMIRFGTYQKKSWFNHTPTANDLNGNSILFPIHLDHLNTNPNLQQNPGYAGK,glycan array binding signal (z-score),[1],7.27
same,glycan array binding signal (z-score),[2],0.984
same,glycan array binding signal (z-score),[3],9.41
same,glycan array binding signal (z-score),[4],0.819
same,glycan array binding signal (z-score),Gal3S(b1-4)Glc6S,-0.224
same,glycan array binding signal (z-score),Gal4S6S(b1-4)GlcNAc,-0.533
same,glycan array binding signal (z-score),Gal6S(b1-4)Glc6S,-0.28
same,glycan array binding signal (z-score),Gal6S(b1-4)GlcNAc6S,-0.175
same,glycan array binding signal (z-score),[5],2.98
same,glycan array binding signal (z-score),[6],-0.549
same,glycan array binding signal (z-score),[7],-0.102
same,glycan array binding signal (z-score),[8],-0.444
same,glycan array binding signal (z-score),[9],3.83
same,glycan array binding signal (z-score),GlcNAc(b1-3)Man,-0.278
same,glycan array binding signal (z-score),[10],-0.377
same,glycan array binding signal (z-score),[11],-0.361
same,glycan array binding signal (z-score),[12],-0.439
same,glycan array binding signal (z-score),[13],-0.571
same,glycan array binding signal (z-score),[14],-0.378
same,glycan array binding signal (z-score),[15],-0.185
same,glycan array binding signal (z-score),[16],0.342
same,glycan array binding signal (z-score),[17],-0.138
same,glycan array binding signal (z-score),[18],-0.132
same,glycan array binding signal (z-score),[19],-0.388
same,glycan array binding signal (z-score),[20],-0.35
same,glycan array binding signal (z-score),[21],5.8
same,glycan array binding signal (z-score),Neu5Ac(a2-3)GalNAc,-0.249
same,glycan array binding signal (z-score),[22],-0.297
same,glycan array binding signal (z-score),[23],-0.204
same,glycan array binding signal (z-score),[24],-0.211
same,glycan array binding signal (z-score),[25],-0.56
same,glycan array binding signal (z-score),[26],-0.382
same,glycan array binding signal (z-score),[27],7.1
same,glycan array binding signal (z-score),[28],-0.228
